Experimental data taken from PubChem BioAssay (NCATS).
Records with an inconclusive call do not appear. Entries that show only a call come without a potency. Active and inactive are the calls of the source. Calls follow the shape of the dose curve; as a rule, active = well fitted inhibition curve with a large enough effect; inconclusive = small, poorly fitted or top-dose-only effect; inactive = flat fitted curve, though single readings scatter.

These molecules were tested against Luciferin 4-monooxygenase (Photinus pyralis) (UniProt P08659) (assay: Biochemical firefly luciferase enzyme assay for NPC (AID 624030;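 also: purified P. pyralis luciferase at 10 nM with luciferin and ATP substrate; nearly all actives have a fitted effect of over 70% in size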)). Conditions: purified P. pyralis luciferase, luminescence, 5 min; series mostly up to 58.6 µM.
In short: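 Purified P. pyralis luciferase at 10 nM in 50 mM Tris Acetate (final), luminescence read within 5 minutes of enzyme addition to compounds. Activity normalised to PTC124 versus DMSO; concentration-response curves classed by r2, magnitude and activity.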

Sequence of Luciferin 4-monooxygenase (Photinus pyralis) (P08659 whole entry, looked up): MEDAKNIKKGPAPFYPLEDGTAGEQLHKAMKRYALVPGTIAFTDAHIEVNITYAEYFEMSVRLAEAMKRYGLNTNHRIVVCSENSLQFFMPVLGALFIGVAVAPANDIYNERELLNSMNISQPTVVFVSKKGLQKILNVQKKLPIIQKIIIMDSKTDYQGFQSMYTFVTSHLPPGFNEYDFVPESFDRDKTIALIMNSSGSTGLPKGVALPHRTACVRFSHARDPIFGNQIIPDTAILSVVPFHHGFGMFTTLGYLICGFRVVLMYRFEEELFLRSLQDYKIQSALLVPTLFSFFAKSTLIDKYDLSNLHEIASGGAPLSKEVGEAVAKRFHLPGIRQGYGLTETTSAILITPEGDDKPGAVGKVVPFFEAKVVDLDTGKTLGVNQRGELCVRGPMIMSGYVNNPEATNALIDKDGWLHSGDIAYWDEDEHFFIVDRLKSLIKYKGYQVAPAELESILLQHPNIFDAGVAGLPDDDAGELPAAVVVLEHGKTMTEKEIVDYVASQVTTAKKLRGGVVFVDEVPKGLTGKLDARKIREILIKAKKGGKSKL

| SMILES | Potency |
| --- | --- |
| CCCN(CC)[C@@H](CC)C(=O)Nc1c(C)cccc1C | inactive |
| CC1(C)SC2C(NC(=O)C(c3ccccc3)S(=O)(=O)O)C(=O)N2C1C(=O)O (stereo not given) | inactive |
| CSCCC(NC(=O)[C@H](Cc1c[nH]c2ccccc12)NC(=O)CNC(=O)[C@H](CCSC)NC(=O)[C@H](Cc1ccc(OS(=O)(=O)O)cc1)NC(=O)[C@@H](N)CC(=O)O)C(=O)N[C@@H](CC(=O)O)C(=O)N[C@@H](Cc1ccccc1)C(N)=O (stereo not given in full) | inactive |
| CO[C@@]1(NC(=O)CSC(F)F)C(=O)N2C(C(=O)O)=C(CSc3nnnn3CCO)CO[C@@H]21 | inactive |
| CC(NC(CCc1ccccc1)C(=O)O)C(=O)N1CCCC1C(=O)O (stereo not given) | inactive |
| CC[C@H]1OC(=O)[C@H](C)[C@@H](O[C@H]2C[C@@](C)(OC)[C@@H](O)[C@H](C)O2)[C@H](C)[C@@H](O[C@@H]2O[C@H](C)C[C@H](N(C)C)[C@H]2O)[C@](C)(O)C[C@@H](C)[C@@H]2N[C@@H](COCCOC)O[C@H]([C@H]2C)[C@]1(C)O | inactive |
| CC1(C)C(C(=O)O)N2C(=O)CC2S1(=O)=O (stereo not given) | inactive |
| CC(=O)O[C@H]1C[C@@H]2CC[C@@H]3[C@H](CC[C@]4(C)[C@H](OC(C)=O)[C@@H](N5CC[N+](C)(C)CC5)C[C@@H]34)[C@@]2(C)C[C@@H]1N1CC[N+](C)(C)CC1 | inactive |
| CCN1C(=O)c2ccccc2C1Nc1cccc(OCCN2CCCCC2)c1 (stereo not given) | inactive |
| CC(=O)NC(CCC(N)=O)C(=O)O (stereo not given) | inactive |
| C[N+](C)(C)CCOP(=O)(O)OP(=O)([O-])OCC1OC(n2ccc(N)nc2=O)[C@H](O)[C@@H]1O (stereo not given in full) | inactive |
| CC(C)=CCC/C(C)=C\CC/C(C)=C\CC/C=C(\C)CC/C=C(\C)CCC=C(C)C | inactive |
| CC(=O)O[C@@H]1C(=O)O[C@H]2[C@@H]1OC(=O)[C@@H]2OC(C)=O | inactive |
| COc1ccc(CCNC[C@H](O)COc2cccc(C)c2)cc1OC | inactive |
| CC(C)N(Cc1ccccc1)C(C)C (tested in a mixture with another compound) | inactive |
